Assay results taken from PubChem BioAssay (Tox21).
Several values for one entry are separate records, joined by “and”; a condition that tells them apart may be missing. Identical values can stand only once. Results filed as inconclusive are left out. Activity calls are given as the source filed them. Unless noted, the call rests on the fitted dose curve; in most records, active means well fitted curve in the direction sought with a large enough effect in the repeat runs; inconclusive means weak or mixed curves; inactive means no such curve, though single readings can be large; an effect the other way counts as inactive or inconclusive.

What was measured:
[1] = target: Retinoic acid receptor RXR-alpha (Homo sapiens) (UniProt P19793); assay: qHTS assay to identify small molecule agonists of the RXR signaling pathway (AID 1159527; calls by dose curve; further: nearly all actives have a fitted effect of over 35% in size)
Retinoic acid receptor RXR-alpha (Homo sapiens), sequence (P19793 whole entry, looked up): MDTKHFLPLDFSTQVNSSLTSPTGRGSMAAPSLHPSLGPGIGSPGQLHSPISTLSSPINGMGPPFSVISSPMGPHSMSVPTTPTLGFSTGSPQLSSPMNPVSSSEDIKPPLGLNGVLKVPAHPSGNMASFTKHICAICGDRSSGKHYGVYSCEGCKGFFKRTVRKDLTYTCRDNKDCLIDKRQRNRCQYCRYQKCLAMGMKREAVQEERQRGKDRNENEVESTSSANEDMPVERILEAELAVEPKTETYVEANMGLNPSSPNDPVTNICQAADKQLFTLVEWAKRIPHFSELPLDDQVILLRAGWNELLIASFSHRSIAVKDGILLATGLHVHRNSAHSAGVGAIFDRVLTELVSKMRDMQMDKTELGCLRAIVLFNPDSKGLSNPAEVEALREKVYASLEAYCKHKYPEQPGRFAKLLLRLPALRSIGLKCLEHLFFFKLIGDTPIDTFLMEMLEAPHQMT
Summary of the method: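 Compounds in DMSO were added to RXR-alpha-UAS-bla HEK 293T cells kept in 2% charcoal-stripped serum, and incubated 16 hr at 37 C with 5% CO2. Reporter signal came from a 2 hr B/G FRET substrate step.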

[2] = qHTS assay to identify small molecule antagonists of the estrogen related receptor (ERR) signaling pathway from Tox21 library - cell viability counter screen (AID 1224834); further: nearly all actives have a fitted effect of over 30% in size; further: potency means the concentration at half of the fitted maximal effect
Summary of the method: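 ERR cells, 2,000/well; 6 h settle at 37 C/5% CO2; pin-tool compound transfer in DMSO; 17.5 h at 37 C; CellTiter-Fluor, 30 min; fluorescence intensity.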

[3] = target: Luciferin 4-monooxygenase (Photinus pyralis) (UniProt P08659); assay: qHTS assay to identify small molecule inhibitors of firefly luciferase (AID 1224835); further: series mostly up to about 120 µM; nearly all actives have a fitted effect of over 25% in size
Luciferin 4-monooxygenase (Photinus pyralis), sequence (P08659 whole entry, looked up): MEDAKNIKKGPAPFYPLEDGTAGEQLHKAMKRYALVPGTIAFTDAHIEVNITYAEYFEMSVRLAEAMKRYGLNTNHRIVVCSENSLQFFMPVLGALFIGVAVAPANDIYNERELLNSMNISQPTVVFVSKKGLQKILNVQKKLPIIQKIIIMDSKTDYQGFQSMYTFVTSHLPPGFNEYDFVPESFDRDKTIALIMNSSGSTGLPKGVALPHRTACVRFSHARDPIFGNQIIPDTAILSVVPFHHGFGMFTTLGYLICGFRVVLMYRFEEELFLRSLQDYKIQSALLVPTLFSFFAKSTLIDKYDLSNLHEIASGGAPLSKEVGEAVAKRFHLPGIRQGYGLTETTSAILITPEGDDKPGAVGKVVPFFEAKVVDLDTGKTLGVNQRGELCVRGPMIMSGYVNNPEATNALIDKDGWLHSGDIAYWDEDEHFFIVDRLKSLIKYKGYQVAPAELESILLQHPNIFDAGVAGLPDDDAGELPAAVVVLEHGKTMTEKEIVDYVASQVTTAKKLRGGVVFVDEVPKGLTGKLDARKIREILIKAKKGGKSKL
Summary of the method: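 Biochemical qHTS: compounds run as interplate titrations against purified firefly enzyme, with D-luciferin and ATP each at its KM concentration. Light output recorded by CCD imaging.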

[4] = qHTS RealTime-Glo MT Cell Viability Assay in HepG2 cells - 24 hour (AID 1224867); further: nearly all actives have a fitted effect of over 50% in size; further: potency means the concentration at half of the fitted maximal effect
Summary of the method: (§1)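 Tox21 10K library screened in qHTS format on HepG2 cells carrying RealTime-Glo reagents. Compounds were added after a 5 h preincubation, and the luminescent signal from continuous culture was measured repeatedly during 40 h treatment.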

[5] = qHTS RealTime-Glo MT Cell Viability Assay in HEK293 cells - 32 hour (AID 1224868); further: nearly all actives have a fitted effect of over 50% in size; further: potency means the concentration at half of the fitted maximal effect
Summary of the method: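 Luminescence generated by NanoLuc from substrate produced by living HEK293 cells served as the viability signal. Each value reflects the reading at its stated time point during continuous 40 h compound exposure at 37 C.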

[6] = qHTS RealTime-Glo MT Cell Viability Assay in HEK293 cells - 0 hour (AID 1224880); further: top concentration of the series differs between compounds; nearly all actives have a fitted effect of over 45% in size
Summary of the method: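 Real-time viability in HEK293: signal arises when living cells convert a prosubstrate for NanoLuc in the medium, so luminescence tracks viable cell number. Compound (23 nL, DMSO) added 5 h post-seeding; kinetic reads at 0–40 h, 37 C.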

[7] = qHTS RealTime-Glo MT Cell Viability Assay in HepG2 cells - 16 hour (AID 1224885); further: nearly all actives have a fitted effect of over 50% in size
Summary of the method: as §1

[8] = qHTS RealTime-Glo MT Cell Viability Assay in HepG2 cells - 0 hour (AID 1224889); further: nearly all actives have a fitted effect of over 50% in size; further: potency means the concentration at half of the fitted maximal effect
Summary of the method: as §1

[9] = qHTS assay to identify small molecule antagonists of the sonic hedgehog signaling (Shh) pathway - cell viability counter screen (AID 1259367); further: nearly all actives have a fitted effect of over 55% in size; further: potency means the concentration at half of the fitted maximal effect
Summary of the method: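 Tox21 library chemicals were tested on a Gli1-Luc NIH/3T3 clone (2,000 cells/well) stimulated by conditioned medium; viability was quantified as fluorescence from CellTiter-Fluor reagent added at 23 hr.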

[10] = qHTS assay to identify small molecule agonists of the TGF-beta/Smad signaling pathway - cell viability counter screen (AID 1346829); further: top concentration of the series differs between compounds; nearly all actives have a fitted effect of over 45% in size
Summary of the method: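 HEK 293T SBE-bla line, 5 hr compound exposure at 37 C, multiplexed CellTiter-Glo viability read by luminescence.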

[11] = target: Nuclear receptor subfamily 1 group I member 2 (Homo sapiens) (UniProt O75469); assay: Human pregnane X receptor (PXR) small molecule agonists, qHTS assay (AID 1346982); further: potency means the concentration at half of the fitted maximal effect; nearly all actives have a fitted effect of over 35% in size
Nuclear receptor subfamily 1 group I member 2 (Homo sapiens), sequence (O75469 whole entry, looked up): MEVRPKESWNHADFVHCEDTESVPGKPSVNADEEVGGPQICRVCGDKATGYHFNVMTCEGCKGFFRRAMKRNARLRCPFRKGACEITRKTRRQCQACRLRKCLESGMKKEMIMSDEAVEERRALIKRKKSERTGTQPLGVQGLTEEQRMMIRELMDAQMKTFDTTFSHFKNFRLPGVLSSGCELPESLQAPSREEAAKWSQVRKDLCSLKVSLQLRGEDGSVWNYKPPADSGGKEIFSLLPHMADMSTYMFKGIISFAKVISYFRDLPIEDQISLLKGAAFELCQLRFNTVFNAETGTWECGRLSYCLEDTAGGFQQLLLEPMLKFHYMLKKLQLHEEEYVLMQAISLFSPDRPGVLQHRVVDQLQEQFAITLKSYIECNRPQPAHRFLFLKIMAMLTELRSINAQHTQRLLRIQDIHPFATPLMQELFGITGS
Summary of the method: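 Cells: HepG2 stably carrying PXR-Luc. Medium held 5% charcoal-stripped FBS. Compounds in DMSO added after 5 hr plating, incubated 24 hr, then luminescence quantified with ONE-Glo.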

[12] = target: Cytochrome P450 2C19 (Homo sapiens) (UniProt P33261); assay: Cytochrome P450 Family 2 Subfamily C Member 19 (CYP2C19) small molecule antagonists: luciferase reporter qHTS assay (AID 1671197); further: nearly all actives have a fitted effect of over 65% in size; further: potency means the concentration at half of the fitted maximal effect
Cytochrome P450 2C19 (Homo sapiens), sequence (P33261 whole entry, looked up): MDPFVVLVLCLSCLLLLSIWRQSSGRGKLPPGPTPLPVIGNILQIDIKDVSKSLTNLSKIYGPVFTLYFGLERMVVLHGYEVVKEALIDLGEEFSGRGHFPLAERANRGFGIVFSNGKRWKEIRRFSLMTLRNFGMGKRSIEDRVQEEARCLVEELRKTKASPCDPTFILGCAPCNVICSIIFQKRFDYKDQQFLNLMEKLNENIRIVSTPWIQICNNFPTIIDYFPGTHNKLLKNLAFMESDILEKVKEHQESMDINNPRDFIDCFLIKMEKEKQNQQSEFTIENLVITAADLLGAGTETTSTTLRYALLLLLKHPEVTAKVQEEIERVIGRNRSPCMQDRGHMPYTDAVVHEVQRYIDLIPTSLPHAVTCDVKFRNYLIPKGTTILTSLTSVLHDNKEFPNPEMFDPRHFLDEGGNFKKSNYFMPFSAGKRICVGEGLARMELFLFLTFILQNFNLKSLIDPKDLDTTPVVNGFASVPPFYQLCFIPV
Summary of the method: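 First, compounds are pinned into enzyme-substrate mix and held 10 min at room temperature. Second, NADPH regeneration solution is added and plates incubate 1 h at 37C. Third, detection reagent is added and luminescence read after 20 min.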

[13] = target: Cytochrome P450 2C9 (Homo sapiens) (UniProt P11712); assay: Cytochrome P450 Family 2 Subfamily C Member 9 (CYP2C9) small molecule antagonists: luciferase reporter qHTS assay (AID 1671198)
Cytochrome P450 2C9 (Homo sapiens), sequence (P11712 whole entry, looked up): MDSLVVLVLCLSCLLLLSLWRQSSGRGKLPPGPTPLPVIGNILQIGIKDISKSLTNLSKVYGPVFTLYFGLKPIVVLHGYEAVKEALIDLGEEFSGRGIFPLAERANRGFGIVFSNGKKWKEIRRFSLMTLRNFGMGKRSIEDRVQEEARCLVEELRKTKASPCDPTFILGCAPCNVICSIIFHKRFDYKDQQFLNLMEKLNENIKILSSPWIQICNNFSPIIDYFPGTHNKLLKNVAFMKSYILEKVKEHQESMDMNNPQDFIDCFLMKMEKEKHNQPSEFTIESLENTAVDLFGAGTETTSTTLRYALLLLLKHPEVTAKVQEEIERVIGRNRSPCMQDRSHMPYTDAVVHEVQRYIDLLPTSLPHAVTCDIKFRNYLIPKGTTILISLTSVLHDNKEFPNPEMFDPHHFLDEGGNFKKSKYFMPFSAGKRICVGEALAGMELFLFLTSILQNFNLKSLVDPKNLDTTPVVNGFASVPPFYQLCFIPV
Summary of the method: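 P450-Glo proluciferin substrate with CYP2C9 enzyme; 10 min RT preincubation, then NADPH regeneration 1 h at 37C; luciferin detection reagent 20 min RT, luminescence in relative luminescence units.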

[14] = qHTS assay to identify small molecule agonists of the constitutive androstane receptor (CAR) signaling pathway - cell viability counter screen (AID 1224836); further: nearly all actives have a fitted effect of over 45% in size; further: potency means the concentration at half of the fitted maximal effect
Summary of the method: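 Double-stable HepG2 hepatoma cells (hCAR plus CYP2B6-2.2kb) are treated for 23 h at 37 C with test compounds in 15-point concentration series. PK11195 at 0.75 uM final is co-added. Cell viability is quantified by CellTiter-Fluor.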

[15] = A CellTox Green Cytotoxicity Assay to monitor cytotoxicity in HepG2 cells - 24 hour (AID 1224878); further: nearly all actives have a fitted effect of over 45% in size; further: potency means the concentration at half of the fitted maximal effect
Summary of the method: (§2)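 Cells and non-lytic dye reagent are dispensed together (600 HepG2 cells/well) and incubated 5 h before DMSO compound transfer. Kinetic fluorescence is then recorded in the same wells during 40 h at 37 C.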

[16] = A CellTox Green Cytotoxicity Assay to monitor cytotoxicity in HepG2 cells - 40 hour (AID 1224879); further: nearly all actives have a fitted effect of over 40% in size; further: potency means the concentration at half of the fitted maximal effect
Summary of the method: as §2

[17] = A CellTox Green Cytotoxicity Assay to monitor cytotoxicity in HepG2 cells - 32 hour (AID 1224883); further: nearly all actives have a fitted effect of over 50% in size; further: potency means the concentration at half of the fitted maximal effect
Summary of the method: as §2

[18] = A CellTox Green Cytotoxicity Assay to monitor cytotoxicity in HEK293 cells - 8 hour (AID 1224884); further: nearly all actives have a fitted effect of over 35% in size
Summary of the method: (§3)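 Cells (HEK293, 600/well) and dye reagent are dispensed together. After 5 h at 37 C, 23 nL compound is pinned in. Plates stay at 37 C for 40 h with fluorescence read at 0h, 8h, 16h, 24h, 32h and 40h.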

[19] = A CellTox Green Cytotoxicity Assay to monitor cytotoxicity in HEK293 cells - 16 hour (AID 1224888); further: nearly all actives have a fitted effect of over 35% in size; further: potency means the concentration at half of the fitted maximal effect
Summary of the method: as §3

[20] = target: Estrogen receptor (Homo sapiens) (UniProt P03372); assay: qHTS assay to identify small molecule agonists of the estrogen receptor alpha (ER-alpha) signaling pathway in the presence of an antagonist (AID 1259383; calls by dose curve; further: top concentration of the series differs between compounds; nearly all actives have a fitted effect of over 15% in size)
Estrogen receptor (Homo sapiens), sequence (P03372 whole entry, looked up): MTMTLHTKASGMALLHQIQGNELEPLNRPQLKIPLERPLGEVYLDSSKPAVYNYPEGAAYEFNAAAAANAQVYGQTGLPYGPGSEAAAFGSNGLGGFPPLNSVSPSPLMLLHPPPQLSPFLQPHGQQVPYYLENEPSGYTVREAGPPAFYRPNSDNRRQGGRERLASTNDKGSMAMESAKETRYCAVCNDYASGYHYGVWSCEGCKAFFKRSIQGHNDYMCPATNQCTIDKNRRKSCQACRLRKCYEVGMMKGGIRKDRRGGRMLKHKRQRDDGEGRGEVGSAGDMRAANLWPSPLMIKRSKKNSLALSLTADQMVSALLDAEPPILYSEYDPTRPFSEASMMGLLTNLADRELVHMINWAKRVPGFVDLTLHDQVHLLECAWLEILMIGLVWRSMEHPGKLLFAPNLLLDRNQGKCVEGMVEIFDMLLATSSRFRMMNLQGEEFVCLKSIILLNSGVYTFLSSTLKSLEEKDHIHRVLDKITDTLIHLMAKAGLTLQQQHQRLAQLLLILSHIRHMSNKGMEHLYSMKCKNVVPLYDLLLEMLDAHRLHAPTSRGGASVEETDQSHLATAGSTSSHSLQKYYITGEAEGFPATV
Summary of the method: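 Agonist-mode confirmation in the presence of the ER antagonist ICI-182,780 at 10.0nM final. Breast-derived VM7Luc4E2 reporter cells were exposed to compounds for 22hr, and ERE-driven luciferase was quantified by luminescence.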

Measured: Potency

Cc1c(N)cccc1[N+](=O)[O-]
inactive: [1]

Cc1cc(C(C)(C)c2ccc(O)c(C)c2)ccc1O
active: [2] 51.9 µM | [5] 23.4 µM | [9] 46.2 µM | [11] 58.2 µM | [12] 2.14 µM | [13] 5.37 µM
inactive: [3] | [4] | [6] | [7] | [8] | [10]

C[C@]12CC[C@@H](O)C[C@@H]1CC[C@@H]1[C@@H]2CC[C@]2(C)C(=O)CC[C@@H]12
active: [5] 24.5 µM | [8] 34.7 µM
not listed: [1] | [2] | [3] | [11] | [12] | [13] | [20]
inactive: all other assays above

O=C1C(I)=CC(=C(c2cc(I)c(O)c(I)c2)c2ccccc2C(=O)O)C=C1I
active: [11] 11.9 µM | [12] 13.8 µM | [13] 3.89 µM
not listed: [2] | [3]
inactive: all other assays above

c1ccncc1
inactive: [1]

COc1ccc(C(c2ccc(OC)cc2)C(Cl)(Cl)Cl)cc1
active: [5] 48.7 µM | [11] 17.1 µM | [12] 0.354 µM | [13] 1.82 µM
not listed: [1] | [3] | [4] | [7] | [9] | [18]
inactive: all other assays above

CC(CCl)OC(C)CCl (centres undefined)
inactive: [1]

CO/C=C(/C(=O)OC)c1ccccc1Oc1cc(Oc2ccccc2C#N)ncn1
inactive: [3] | [15] | [16] | [17] | [18] | [19] | [20]
active: [2] 20.6 µM | [5] 23.3 µM | [9] 58.1 µM | [11] 0.686 µM | [12] 2.39 µM | [13] 7.45 µM

O=C(O)C(c1ccc(Cl)cc1)c1ccc(Cl)cc1
inactive: [1]

CN1CSC(=S)N(C)C1
active: [2] 6.08 µM and 13.6 µM | [14] 4.83 µM and 15.3 µM | [4] 17.3 µM | [5] 17.3 µM and 24.5 µM | [15] 10.9 µM and 27.5 µM | [16] 12.2 µM and 10.9 µM | [17] 10.9 µM and 21.8 µM | [9] 3.05 µM and 13.6 µM | [11] 5.43 µM | [12] 35.4 µM and 17.8 µM | [13] 8.91 µM
inactive: [3] | [6] | [18] | [7] | [19] | [8] | [20] | [10]

C=CC(=O)OCCCC
inactive: [1]

Clc1ccccc1-c1ccccc1Cl
inactive: [2] | [3] | [14] | [4] | [6] | [7] | [8] | [9] | [12]
active: [19] 35.2 µM
